CYP2C9 inh – blocks human cytochrome P450 2C9. P11712. CYP2C9 Supersomes, luciferin-H conversion, luminescence. inhibition, % at 5 µM. actives 20% (n = 96,000);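 active = blocking of liver enzyme CYP2C9 beyond about 50% at 5 µM, limit read from the data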
PostGolgi ctrl – growth of the yeast control strain, post-Golgi counter-screen | inhibition, % at 10 µM | actives 5% (n = 98,000) | efflux-deficient yeast background strain, growth absorbance A615, 16 h | AID 738
CYP2C19 activ – increases human CYP2C19 enzyme activity; AID 1025; 96,000 tested, under 10 active; activation factor at 5 µM; recombinant CYP2C19, luciferin-H EGE luminescence; hits give high values; 0 = fully inhibited enzyme, 1 = untreated enzyme;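 active = activation factor of at least 2 at 5 µM in the primary screen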;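 also: 0 = wells with 2.5 mM tranylcypromine and 1 = vehicle-only wells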
Target sequence (P33261 whole entry, looked up): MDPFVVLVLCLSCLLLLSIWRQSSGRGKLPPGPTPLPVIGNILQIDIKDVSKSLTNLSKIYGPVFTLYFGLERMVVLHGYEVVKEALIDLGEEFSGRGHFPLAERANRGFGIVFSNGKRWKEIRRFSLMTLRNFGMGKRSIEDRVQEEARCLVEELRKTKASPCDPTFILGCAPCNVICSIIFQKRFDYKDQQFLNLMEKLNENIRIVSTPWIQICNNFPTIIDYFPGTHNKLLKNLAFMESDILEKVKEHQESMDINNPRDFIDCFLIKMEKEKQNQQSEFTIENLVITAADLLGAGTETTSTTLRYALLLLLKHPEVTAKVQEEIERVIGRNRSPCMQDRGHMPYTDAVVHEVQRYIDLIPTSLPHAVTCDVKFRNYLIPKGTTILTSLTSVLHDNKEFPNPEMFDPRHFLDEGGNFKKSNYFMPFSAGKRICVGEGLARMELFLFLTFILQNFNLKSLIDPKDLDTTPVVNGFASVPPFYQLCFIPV
CYP2C19 inhib – blocks human cytochrome P450 2C19 | P33261 | CYP2C19 Supersomes, luciferin-H EGE luminescence, 30 min | inhibition, % at 5 µM | actives 21% (n = 96,000) | AID 778;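 active = CYP2C19 inhibition above a set limit at 5 µM in the primary screen, cut at about 50% in these data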;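 also: plate controls were negative control wells for no effect and 2.5 mM tranylcypromine positive control for full effect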
PostGolgi yeast – growth inhibition of a yeast mutant, post-Golgi transport screen | post-Golgi transport phenotypic cell assay | inhibition, % at 10 µM | actives 0.9% (n = 98,000);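 also: yeast cells grown in 1536-well plates; yeast grown about 18 h at 30C before absorbance read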
CYP2C9 activ – increases human cytochrome P450 2C9 activity | P11712 | recombinant CYP2C9, luciferin-H conversion, luminescence; hits give high values; factor 1 = untreated enzyme, 0 = blocked | activation factor at 5 µM | actives 1.4% (n = 96,000);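 active = activation factor of 2 or more for CYP2C9 at a 5 µM dose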;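 also: 0 = sulfaphenazole-blocked wells and 1 = vehicle-only wells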
The depositor's hits bear a star. An excerpt weighted towards active compounds, which were near 32% of everything screened. Rule as the data show it, unless noted: active = inhibition above about 30%; inactive = the rest.

SMILES	CYP2C9 inh	PostGolgi ctrl	CYP2C19 activ	CYP2C19 inhib	PostGolgi yeast	CYP2C9 activ
c1ccc(CC2CCN(C3=Nc4cccc5cccc3c45)CC2)cc1	-4	12	0.1	87*	5	1
CCc1nnc(NC(=O)CSc2nnc(-c3ccoc3C)n2-c2ccc(C)cc2)s1	66*	5	0.4	64*	21	0.3
COC(=O)C1CC(=O)N(CCc2c[nH]c3ccccc23)C1 (centres undefined)	34	6	0	97*	20	0.7
CCCn1c(NCc2cccs2)nc2ccccc21	-6	-7	0.9	7	-7	1.1
CC(C)[C@H](N)c1nnc(SC/C=C/c2ccccc2)o1	16	13	0.2	82*	6	0.8
CC1Cc2ccccc2N1C(=O)CSc1nc2c(c(=O)n(C)c(=O)n2C)n1Cc1ccccc1 (centres undefined)	96*	21	0.2	76*	23	0
Cc1cccc2c1N(CCCOc1ccc(C(C)(C)C)cc1)C(=O)C2=O	9	10	0.8	24	15	0.9
COc1ccc(OC)c(S(=O)(=O)Nc2c(F)cccc2F)c1	-20	11	0.7	26	-10	1.2
CCCCOc1ccc(CSc2ncn[nH]2)cc1	73*	1	0.1	93*	2	0.3
O=C(CSc1nnc(-c2cccs2)n1CC1CCCO1)c1cc2ccccc2o1 (centres undefined)	32	-10	0.8	19	-6	0.7
CC1CCC(NCc2ccco2)CC1 (centres undefined)	-12	10	1.2	-20	-11	1.1
CCN(CC)S(=O)(=O)c1cc(C(=O)OC)ccc1Cl	4	14	0.4	62*	2	1
CO/N=C/c1ccc(Sc2ccccc2N)c([N+](=O)[O-])c1	69*	32*	0.3	74*	10	0.3
COc1ccc2[nH]c3ccccc3c2c1	3	8	0.5	55*	4	1
CCOC(=O)C1=C(C)NC(C)=C(C(=O)OCC)C1C(=O)OC1CCOC1=O (centres undefined)	-4	4	0.7	28	-6	1
CCN1CC=C2C(C#N)=C(N)C(C#N)(C#N)[C@H](c3cccc(OC)c3OC)[C@H]2C1	14	4	0.6	44	6	0.9
Brc1ccc(-c2nc(-c3ccccn3)no2)o1	27	8	0.4	62*	5	0.7
O=P(CCC(F)(F)F)(CCC(F)(F)F)CCC(F)(F)F	-10	4	1.1	-9	-3	1.1
CC1CCN(C(=O)COC(=O)[C@H](C)NS(=O)(=O)/C=C/c2ccccc2)CC1	-64	6	0.6	37	2	1.6
COc1ccc(C(=O)N2c3ccc(F)cc3CCC2C)cc1OC (centres undefined)	2	38*	1	-2	7	1
COC(=O)c1[nH]c2cccc(OC)c2c1NC(=O)CN1CC2(C)CC1CC(C)(C)C2 (centres undefined)	-1	9	1	2	3	1
Cc1nn(-c2ccccc2)c(-c2ccccc2)c1C(=O)O	31	17	1	-1	1	0.7
CC(C)C(=O)Nc1ccc(NC(=O)c2cccs2)cn1	25	6	0.9	10	6	0.8
O=C(NCCN1CCC(Cc2ccccc2)CC1)C1CCCN(S(=O)(=O)c2cnc[nH]2)C1 (centres undefined)	8	-3	1.1	-6	6	0.9
COc1ccc(-n2c(SCc3nnc(-c4ccccc4)o3)nnc2-c2ccccc2)cc1	47	17	0.5	54*	6	0.5
SMILES	CYP2C9 inh	PostGolgi ctrl	CYP2C19 activ	CYP2C19 inhib	PostGolgi yeast	CYP2C9 activ
CNC(=O)Nc1ccccc1NC(=O)NC	-17	6	1.1	-8	2	1.2
Cc1cc(C(=O)NCc2cccs2)c(C)o1	4	-6	0.5	50*	23	1
CC(NC(=O)c1cc2sccc2n1C)c1ccc2c(c1)OCCO2 (centres undefined)	82*	8	0.8	22	1	0.2
COc1ccc2ncn(-c3ccccc3)c2c1	55*	4	0.1	95*	-7	0.5
Cc1ccc(-n2nnnc2SCC(=O)N2c3ccccc3NC(=O)C2(C)C)cc1	13	2	0.9	11	-4	0.9
O=C(Cn1nc(Cc2cccnc2)c2ccccc2c1=O)Nc1ccc2c(c1)OCO2	43	-2	0.8	20	4	0.6
CCCn1nc(Oc2nc(NCC)nc(NC(C)C)n2)ccc1=O	5	4	0.8	20	-10	0.9
O=C(NCc1ccc(OC(F)(F)F)cc1)C12CN(Cc3ccccc3)CC1C(c1cccc([N+](=O)[O-])c1)=NO2 (centres undefined)	57*	6	0.2	76*	-8	0.4
FC(F)(F)c1cc(-c2ccccc2)nc(NCC2CCCO2)n1 (centres undefined)	19	18	0.9	10	-4	0.8
Cc1nc2cc(NC(=O)NCCC3=CCCCC3)ccc2o1	20	23	0.7	26	0	0.8
CC(C)(C)C1CCc2onc(C(=O)NC3CCCC3)c2C1 (centres undefined)	11	10	0.8	21	3	0.9
COc1ccccc1N1CCN(C(=O)C2c3ccccc3Oc3ccccc32)CC1	100*	42*	0	98*	17	0
Fc1ccc(/C=C2\CCCC3=C2Nc2ncnn2C3c2ccc(F)cc2)cc1 (centres undefined)	15	81*	0.9	6	14	0.9
O=C(Nc1ccc(-c2nc3ccccc3o2)cc1)C1CCCO1 (centres undefined)	-28	4	0.9	7	12	1.3
O=S(=O)(NC1CCCC1)c1ccc(Br)s1	61*	20	0	96*	9	0.4
Clc1ccc(OCc2nnc(SCc3nc4ccccc4[nH]3)n2Cc2ccco2)cc1	62*	57*	0.9	12	56*	0.4
CCCCOC(=O)CN1C(=O)c2ccc(C(=O)OCCCC)cc2C1=O	70*	7	0.1	88*	6	0.3
Cc1nc(N(C)Cc2ccccc2)c2nnn(Cc3ccccc3)c2n1	98*	17	0	100*	-1	0
C=CCSc1nc(-c2ccccc2)c(C#N)c(=O)[nH]1	44	4	0.9	14	-2	0.6
CC(=O)C1=C(C)NC(SCC(=O)c2ccc(Cl)cc2)=C(C#N)C1c1ccco1 (centres undefined)	97*	26	0	100*	-2	0
C=CCn1c(SCC(=O)c2ccc(Br)cc2)nnc1C(CC(C)C)NC(=O)c1cccs1 (centres undefined)	-6	26	0.8	18	3	1.1
O=C(OCCN(C1=NS(=O)(=O)c2ccccc21)c1ccccc1Cl)c1ccc(Cl)cc1	87*	13	0.6	44	-3	0.1
CC(CCO)Nc1nc2c(c(=O)n(C)c(=O)n2C)n1Cc1cccc(Br)c1 (centres undefined)	49	12	0.4	60*	-1	0.5
CCOc1ccccc1NC(=O)C1CC2CCCC(C1)C2=O (centres undefined)	-93	29	0.8	16	5	1.9
CC(C)c1ccc(OC(=O)NCCO)cc1	-10	8	0.5	49	5	1.1

Assay outcomes from PubChem BioAssay.
